Source: PubChem BioAssay AID1159580 (chemical genetic matrix, 2015)
Values joined by “and” are separate entries in the source; they are usually repeats but may differ in a detail not shown here. Identical values can stand only once. Hit rate of the full screen: of about 5,500 compounds, about 2,000 (36%) were called active. Another 18% or so got no clear call; they are omitted. Rule as the data show it: active = normalized growth mostly below about 0.91 (no sharp cut-off); inconclusive = no clear call, values can overlap the other calls; inactive = mostly above about 0.92. The list shows a part of the results.

Assay: chemical genetic growth profiling, strain panel (AID 1159580);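 also: tested at 20 µM; growth read once vehicle control cultures reached saturation at 30 °C; 1 = growth at the plate median or of vehicle wells; lower values mean less growth of the strain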
Settings: S. cerevisiae deletion strains, growth OD

Measured: normalized growth

C[C@@H](CO)NC(=O)C1C=C2c3cccc4[nH]cc(c34)C[C@H]2N(C)C1 (stereo partly specified)
inactive: locus YAL013W, strain DEP1, hits give low values 1.02 | locus YAL021C, strain ccr4, hits give low values 1.01 | locus YAL026C, strain drs2, hits give low values 0.989 | locus YAL030W, strain snc1, hits give low values 1.03 | locus YBL061C, strain skt5, hits give low values 1.02 | locus YBR009C, strain hhf1, hits give low values 0.979 | locus YBR021W, strain FUR4, hits give low values 0.963 | locus YBR023C, strain chs3, hits give low values 1.01 | locus YBR171W, strain sec66, hits give low values 1.02 | locus YBR229C, strain ROT2, hits give low values 0.997 | locus YBR231C, strain swc5, hits give low values 1.02 | locus YBR279W, strain paf1, hits give low values 1 | locus YCL011C, strain gbp2, hits give low values 0.991 | locus YCL016C, strain dcc1, hits give low values 0.955 | locus YCL029C, strain bik1, hits give low values 0.986 | locus YCL069W, strain vba3, hits give low values 1.01 | locus YCR088W, strain abp1, hits give low values 1.01 | locus YDL005C, strain med2, hits give low values 1.02 | locus YDL035C, strain GPR1, hits give low values 1.03 | locus YDL040C, strain nat1, hits give low values 1.01 | locus YDL074C, strain BRE1, hits give low values 1.08 | locus YDL101C, strain DUN1, hits give low values 0.996 | locus YDL134C, strain PPH21, hits give low values 0.995 | locus YDL185W, strain tfp1, hits give low values 0.983 | locus YDL192W, strain arf1, hits give low values 0.994 | locus YDR001C, strain nth1, hits give low values 1 | locus YDR069C, strain doa4, hits give low values 1.04 | locus YDR101C, strain arx1, hits give low values 0.997 | locus YDR137W, strain rgp1, hits give low values 0.984 | locus YDR150W, strain NUM1, hits give low values 0.987 | locus YDR159W, strain sac3, hits give low values 0.937 | locus YDR162C, strain NBP2, hits give low values 1.02 | locus YDR195W, strain ref2 1.01 | locus YDR297W, strain sur2, hits give low values 1.03 | locus YDR318W, strain mcm21, hits give low values 0.994 | locus YDR334W, strain swr1, hits give low values 1 | locus YDR335W, strain msn5, hits give low values 1.01 | locus YDR388W, hits give low values 0.998 | locus YDR392W, strain spt3, hits give low values 0.942 | locus YDR502C, strain sam2, hits give low values 0.996 | locus YEL003W, strain gim4, hits give low values 1.03 | locus YEL037C, strain rad23, hits give low values 1.01 | locus YEL061C, strain CIN8 (second series), hits give low values 1 | locus YEL061C, strain CIN8, hits give low values 1.01 | locus YER015W, strain faa2, hits give low values 1.01 | locus YER016W, strain bim1, hits give low values 0.994 | locus YER110C, hits give low values 0.99 | locus YER111C, strain swi4, hits give low values 1 | locus YER155C, strain BEM2 (second series), hits give low values 1.08 | locus YER155C, strain BEM2, hits give low values 1 | locus YER167W, strain BCK2, hits give low values 0.99 | locus YFR010W, strain ubp6, hits give low values 1.01 | locus YGL078C, strain dbp3, hits give low values 0.995 | locus YGL086W, strain mad1, hits give low values 0.987 | locus YGL167C, strain pmr1, hits give low values 1.03 | locus YGL173C, strain kem1, hits give low values 1.04 | locus YGL227W, strain vid30, hits give low values 1.01 | locus YGL240W, strain doc1, hits give low values 1.04 | locus YGL248W, strain PDE1, hits give low values 0.993 | locus YGL253W, strain hxk2, hits give low values 0.985 | locus YGR078C, strain PAC10, hits give low values 1.03 | locus YGR135W, strain pre9, hits give low values 1.01 | locus YGR229C, strain SMI1, hits give low values 1.06 | locus YGR252W, strain gcn5, hits give low values 0.977 | locus YHR013C, strain ard1, hits give low values 1 | locus YHR027C, strain rpn1, hits give low values 1.01 | locus YHR030C, strain SLT2, hits give low values 0.991 and 1.04 | locus YHR079C, strain IRE1 (second series), hits give low values 0.991 | locus YHR079C, strain IRE1, hits give low values 1.04 | locus YHR094C, strain hxt1, hits give low values 0.991 | locus YHR129C, strain ARP1, hits give low values 0.999 | locus YHR142W, strain chs7, hits give low values 0.99 | locus YHR200W, strain rpn10, hits give low values 0.988 | locus YIL066C, strain RNR3, hits give low values 1 | locus YIL073C, strain SPO22, hits give low values 0.949 | locus YIL125W, strain kgd1, hits give low values 0.99 | locus YIR030C, strain dcg1, hits give low values 0.994 | locus YJL092W, strain hpr5, hits give low values 1.03 | locus YJL095W, strain BCK1 (second series), hits give low values 1.03 | locus YJL095W, strain BCK1, hits give low values 1.05 and 1.04 | locus YJL115W, strain asf1, hits give low values 1.01 | locus YJL129C, strain trk1, hits give low values 1.02 | locus YJL134W, strain LCB3, hits give low values 0.997 | locus YJL154C, strain vps35, hits give low values 1.01 | locus YJL164C, strain tpk1, hits give low values 0.989 | locus YJL166W, strain qcr8, hits give low values 1.03 | locus YJL168C, strain set2, hits give low values 0.998 | locus YJL187C, strain SWE1 (second series), hits give low values 1 | locus YJL187C, strain SWE1, hits give low values 1.02 | locus YJR043C, strain POL32, hits give low values 0.995 | locus YJR066W, strain TOR1, hits give low values 1.01
